Calls of active or inactive are those of the source. How the source made its calls: active means hit-call score of the fitted dose curve at least 0.9, where 1 is the maximum; inactive means score below 0.9.
How the values were obtained:
[1] = ATG_ISRE_CIS: Attagene CIS-FACTORIAL HepG2 Assay for human Interferon Regulatory Factor 1 (IRF1) binding to an Interferon-Stimulated Response Element (ISRE) (AID 2282948); details: HepG2 ISRE cis-reporter (Attagene), mRNA transcription readout; actives raise or lower the signal
Outline: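 Read-out: fluorescent RT-PCR products resolved by capillary electrophoresis, reporting endogenous transcription factor activity via ISRE-driven reporter mRNA in transfected HepG2 cells dosed for 24 h; gain or loss fitted relative to DMSO.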

[2] = ATG_M_32_CIS: Attagene CIS-FACTORIAL HepG2 Assay for M32 Transcription Factor (Internal Marker) (AID 2282949); details: HepG2 Attagene cis-factorial M32 reporter, mRNA; actives raise or lower the signal;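 further: background control marker of the multiplexed CIS panel rather than a real target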
Outline: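 HepG2 transfectants (cis-regulated reporter transcription units) dosed 24 h. Reporter mRNA by RT-PCR plus CE, analysed as gain or loss relative to DMSO.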

[3] = ATG_M_06_CIS: Attagene CIS-FACTORIAL HepG2 Assay for M06 Transcription Factor (Internal Marker) (AID 2282950); details: HepG2 Attagene CIS-FACTORIAL M06 internal marker reporter; actives raise or lower the signal
Outline: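 Serves as a background control readout. Transfected HepG2 exposed to compounds for 24 h, then reporter transcripts quantified by fluorescent RT-PCR and capillary electrophoresis. Both directions fitted against DMSO baseline.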

[4] = target: Hypoxia-inducible factor 1-alpha (Homo sapiens) (UniProt Q16665); experiment: ATG_HIF1a_CIS: Attagene CIS-FACTORIAL HepG2 Assay for human Hypoxia Inducible Factor 1 (HIF1A) (AID 2282951); details: HepG2 Attagene cis-factorial HIF1a reporter transcription; actives raise or lower the signal
Hypoxia-inducible factor 1-alpha (Homo sapiens), sequence (Q16665 whole entry, looked up): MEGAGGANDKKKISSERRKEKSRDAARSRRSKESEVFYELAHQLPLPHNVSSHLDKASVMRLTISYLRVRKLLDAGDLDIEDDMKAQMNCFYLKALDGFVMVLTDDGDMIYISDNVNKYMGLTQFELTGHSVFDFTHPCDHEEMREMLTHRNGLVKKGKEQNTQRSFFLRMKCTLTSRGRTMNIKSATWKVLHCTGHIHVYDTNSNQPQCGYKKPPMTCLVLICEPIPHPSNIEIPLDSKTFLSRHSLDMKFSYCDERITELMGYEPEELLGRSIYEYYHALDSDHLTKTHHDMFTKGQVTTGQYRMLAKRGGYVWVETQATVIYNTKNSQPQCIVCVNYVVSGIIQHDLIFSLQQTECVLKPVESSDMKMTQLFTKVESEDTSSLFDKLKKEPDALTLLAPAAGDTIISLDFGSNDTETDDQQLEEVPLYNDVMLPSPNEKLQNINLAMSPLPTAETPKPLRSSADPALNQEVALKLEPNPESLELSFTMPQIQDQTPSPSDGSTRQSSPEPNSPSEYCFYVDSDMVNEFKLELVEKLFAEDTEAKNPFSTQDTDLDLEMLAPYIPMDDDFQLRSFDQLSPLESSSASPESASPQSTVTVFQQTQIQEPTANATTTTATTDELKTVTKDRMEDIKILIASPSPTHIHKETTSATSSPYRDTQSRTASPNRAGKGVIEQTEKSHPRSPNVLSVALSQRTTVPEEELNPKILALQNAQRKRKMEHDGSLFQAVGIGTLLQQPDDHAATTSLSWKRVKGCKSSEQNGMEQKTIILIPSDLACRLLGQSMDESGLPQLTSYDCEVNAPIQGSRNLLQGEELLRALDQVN
Outline: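 Activity is fitted in both directions relative to DMSO. Reporter transcripts are read by RT-PCR, fluorescent primer extension and capillary electrophoresis after 24 h chemical treatment. The cells are HepG2 carrying transiently transfected cis-element-driven reporter units responding to endogenous factors.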

[5] = target: Hepatocyte nuclear factor 6 (Homo sapiens) (UniProt Q9UBC0); experiment: ATG_HNF6_CIS: Attagene CIS-FACTORIAL HepG2 Assay for human Hepatocyte Nuclear Factor 6 (HNF6) (AID 2282952); details: HepG2 Attagene cis-factorial HNF6 reporter transcription; actives raise or lower the signal
Hepatocyte nuclear factor 6 (Homo sapiens), sequence (Q9UBC0 whole entry, looked up, the tested form may be a part): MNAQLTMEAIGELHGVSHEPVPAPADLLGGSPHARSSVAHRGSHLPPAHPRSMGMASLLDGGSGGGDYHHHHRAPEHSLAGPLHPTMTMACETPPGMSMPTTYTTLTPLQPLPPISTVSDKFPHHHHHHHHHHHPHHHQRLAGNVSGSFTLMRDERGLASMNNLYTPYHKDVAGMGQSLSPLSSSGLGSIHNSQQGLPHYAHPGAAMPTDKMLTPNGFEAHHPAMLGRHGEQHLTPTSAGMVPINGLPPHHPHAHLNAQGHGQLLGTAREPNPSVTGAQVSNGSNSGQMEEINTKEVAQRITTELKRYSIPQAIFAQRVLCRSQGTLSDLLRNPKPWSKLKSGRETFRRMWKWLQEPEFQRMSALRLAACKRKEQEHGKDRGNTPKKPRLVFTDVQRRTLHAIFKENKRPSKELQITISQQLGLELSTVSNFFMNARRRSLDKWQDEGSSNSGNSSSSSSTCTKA
Outline: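 Readout: fluorescent reporter-transcript fragments resolved by capillary electrophoresis after RT-PCR, reflecting endogenous factor activity in transfected HepG2. Exposure 24 h. Gain or loss of signal fitted bidirectionally against DMSO.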

[6] = target: Heat shock factor protein 1 (Homo sapiens) (UniProt Q00613); experiment: ATG_HSE_CIS: Attagene CIS-FACTORIAL HepG2 Assay for human Heat Shock Transcription Factor 1 (HSE) (AID 2282953); details: HepG2 HSE cis-reporter, Attagene RNA transcription; actives raise or lower the signal
Heat shock factor protein 1 (Homo sapiens), sequence (Q00613 whole entry, looked up): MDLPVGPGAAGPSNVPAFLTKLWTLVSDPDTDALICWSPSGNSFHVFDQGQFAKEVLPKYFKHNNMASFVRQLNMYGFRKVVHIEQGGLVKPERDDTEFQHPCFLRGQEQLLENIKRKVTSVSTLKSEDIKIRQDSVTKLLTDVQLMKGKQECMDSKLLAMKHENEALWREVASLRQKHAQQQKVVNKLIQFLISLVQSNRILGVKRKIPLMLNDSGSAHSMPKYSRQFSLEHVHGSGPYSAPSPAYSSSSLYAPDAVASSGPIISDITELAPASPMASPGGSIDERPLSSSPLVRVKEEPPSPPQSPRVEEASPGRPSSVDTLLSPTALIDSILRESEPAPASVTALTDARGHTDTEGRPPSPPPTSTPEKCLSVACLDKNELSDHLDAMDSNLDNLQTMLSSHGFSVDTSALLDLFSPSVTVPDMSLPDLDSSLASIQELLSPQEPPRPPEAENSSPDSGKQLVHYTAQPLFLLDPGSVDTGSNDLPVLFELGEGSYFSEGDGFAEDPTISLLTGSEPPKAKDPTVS
Outline: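 Endogenous transcription factor activity in transiently transfected HepG2, read as reporter mRNA by RT-PCR with fluorescent capillary electrophoresis after 24 h. Gain or loss of signal fitted versus DMSO baseline.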

[7] = ATG_MRE_CIS: Attagene CIS-FACTORIAL HepG2 Assay for human Metal Responsive Element (MRE) (AID 2282954); details: HepG2 MRE cis-reporter transcription, Attagene multiplex; actives raise or lower the signal
Outline: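 Measured here is mRNA induction from an MRE cis-element reporter in HepG2 after 24 h, quantified by fluorescence of labelled RT-PCR products on capillary electrophoresis; gain- and loss-of-signal fits use DMSO as baseline.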

[8] = ATG_PBREM_CIS: Attagene CIS-FACTORIAL HepG2 Assay for human Phenobarbital-responsive Enhancer Module (PBREM) (AID 2282955); details: HepG2 PBREM cis-reporter, Attagene multiplexed transcription; actives raise or lower the signal
Outline: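 Endogenous transcription factor activity was read from reporter transcripts in transiently transfected human HepG2 liver cells after 24 h dosing. RT-PCR products were fluorescently labelled, HpaI-cut and sized by capillary electrophoresis; activity fitted bidirectionally against DMSO baseline.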

[9] = target: Paired box protein Pax-6 (Homo sapiens) (UniProt P26367); experiment: ATG_Pax6_CIS: Attagene CIS-FACTORIAL HepG2 Assay for human Paired Box 6 (PAX6) (AID 2282956); details: HepG2 CIS-FACTORIAL PAX6 reporter transcription, RNA readout; actives raise or lower the signal
Paired box protein Pax-6 (Homo sapiens), sequence (P26367 whole entry, looked up): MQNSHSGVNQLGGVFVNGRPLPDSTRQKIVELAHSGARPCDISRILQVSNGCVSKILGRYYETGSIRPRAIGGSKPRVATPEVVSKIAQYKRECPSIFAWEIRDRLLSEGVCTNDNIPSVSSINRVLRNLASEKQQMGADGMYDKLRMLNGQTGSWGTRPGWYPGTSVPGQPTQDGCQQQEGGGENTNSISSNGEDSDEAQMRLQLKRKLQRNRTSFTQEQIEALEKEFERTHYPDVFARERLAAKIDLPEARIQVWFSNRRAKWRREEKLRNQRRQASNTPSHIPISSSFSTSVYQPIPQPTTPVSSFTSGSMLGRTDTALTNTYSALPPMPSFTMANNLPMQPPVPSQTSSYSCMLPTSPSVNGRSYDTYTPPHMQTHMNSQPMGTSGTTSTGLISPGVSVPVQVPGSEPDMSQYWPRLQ
Outline: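 Readout: reporter transcript fluorescence after RT-PCR and capillary electrophoresis. Cells: HepG2, transiently transfected with cis-regulated MRTUs. Exposure 24 h. Gain or loss of signal fitted bidirectionally relative to DMSO.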

[10] = ATG_PXRE_CIS: Attagene CIS-FACTORIAL HepG2 Assay for human Pregnane X Receptor Element (PXRE) (AID 2282957); details: HepG2 Attagene CIS-FACTORIAL PXRE reporter, mRNA; actives raise or lower the signal
Outline: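 Read-out: fluorescence of reporter-specific RT-PCR products resolved by capillary electrophoresis, fitted bidirectionally relative to DMSO. Human HepG2 liver cells carried transfected cis-promoter reporter units and were exposed to chemicals for 24 h.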

[11] = ATG_PPRE_CIS: Attagene CIS-FACTORIAL HepG2 Assay for human Peroxisome Proliferator-activated Response Element (PPRE) (AID 2282958); details: HepG2 PPRE cis-element reporter, Attagene transcription factor profiling; actives raise or lower the signal
Outline: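 Endogenous PPRE-driven transcription is measured in HepG2 cells carrying transfected multi-reporter constructs. Reporter transcripts are quantified by RT-PCR, HpaI digestion and capillary electrophoresis 24 h after dosing. DMSO baseline, bidirectional fit.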

[12] = ATG_RORE_CIS: Attagene CIS-FACTORIAL HepG2 Assay for human RAR-related Orphan Receptor Element (RORE) (AID 2282959); details: HepG2 Attagene cis-factorial RORE reporter, mRNA; actives raise or lower the signal
Outline: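 RORE reporter transcripts reflecting endogenous factor activity were read after 24 h compound exposure of transfected HepG2 cells, using reverse transcription, PCR, fluorescent labelling and capillary electrophoresis sizing. Gain or loss fitted against DMSO.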

[13] = target: Transcription factor Sp1 (Homo sapiens) (UniProt P08047); experiment: ATG_Sp1_CIS: Attagene CIS-FACTORIAL HepG2 Assay for human Specificity Protein 1 (Sp1) (AID 2282961); details: HepG2 Sp1 cis-reporter transcription, actives raise or lower the signal
Transcription factor Sp1 (Homo sapiens), sequence (P08047 whole entry, looked up): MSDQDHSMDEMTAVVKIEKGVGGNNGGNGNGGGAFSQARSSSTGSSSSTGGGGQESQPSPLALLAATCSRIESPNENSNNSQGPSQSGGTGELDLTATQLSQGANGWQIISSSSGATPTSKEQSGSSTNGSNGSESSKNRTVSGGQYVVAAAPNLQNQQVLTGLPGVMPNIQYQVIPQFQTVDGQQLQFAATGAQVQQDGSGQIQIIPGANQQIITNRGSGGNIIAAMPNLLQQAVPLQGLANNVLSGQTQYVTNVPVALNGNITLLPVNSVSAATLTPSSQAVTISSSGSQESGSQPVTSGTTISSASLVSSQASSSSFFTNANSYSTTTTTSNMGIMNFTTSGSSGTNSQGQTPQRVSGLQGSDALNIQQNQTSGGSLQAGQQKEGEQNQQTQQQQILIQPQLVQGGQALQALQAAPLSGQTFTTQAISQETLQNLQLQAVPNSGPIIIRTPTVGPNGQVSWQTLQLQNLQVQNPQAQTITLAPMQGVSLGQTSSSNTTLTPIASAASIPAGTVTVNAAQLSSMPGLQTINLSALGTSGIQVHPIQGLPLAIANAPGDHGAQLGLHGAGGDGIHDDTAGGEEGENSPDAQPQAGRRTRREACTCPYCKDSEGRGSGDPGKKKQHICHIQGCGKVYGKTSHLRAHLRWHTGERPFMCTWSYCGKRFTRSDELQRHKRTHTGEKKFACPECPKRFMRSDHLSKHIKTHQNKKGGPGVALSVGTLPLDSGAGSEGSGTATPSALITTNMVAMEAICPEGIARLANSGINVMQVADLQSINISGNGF
Outline: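 Read-out is reporter transcript level, measured by RT-PCR and fluorescent capillary electrophoresis after 24 h chemical treatment. System: transiently transfected HepG2 cells reporting endogenous transcription factor activity; gain or loss fitted against DMSO baseline.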

[14] = ATG_SREBP_CIS: Attagene CIS-FACTORIAL HepG2 Assay for human Sterol Regulatory Element Binding (SREBP) (AID 2282962); details: HepG2 Attagene cis-factorial SREBP reporter, mRNA; actives raise or lower the signal
Outline: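 Readout: fluorescent reporter-transcript peaks resolved by capillary electrophoresis after RT-PCR. Cells were human HepG2 carrying transfected cis-promoter reporter constructs, dosed for 24 h. Gain or loss of signal was fitted against DMSO controls.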

[15] = target: Signal transducer and activator of transcription 3 (Homo sapiens) (UniProt P40763); experiment: ATG_STAT3_CIS: Attagene CIS-FACTORIAL HepG2 Assay for human Signal Transducer and Activator of Transcription 3 (STAT3) (AID 2282963); details: HepG2, Attagene cis-factorial STAT3 reporter transcription; actives raise or lower the signal
Signal transducer and activator of transcription 3 (Homo sapiens), sequence (P40763 whole entry, looked up, the tested form may be a part): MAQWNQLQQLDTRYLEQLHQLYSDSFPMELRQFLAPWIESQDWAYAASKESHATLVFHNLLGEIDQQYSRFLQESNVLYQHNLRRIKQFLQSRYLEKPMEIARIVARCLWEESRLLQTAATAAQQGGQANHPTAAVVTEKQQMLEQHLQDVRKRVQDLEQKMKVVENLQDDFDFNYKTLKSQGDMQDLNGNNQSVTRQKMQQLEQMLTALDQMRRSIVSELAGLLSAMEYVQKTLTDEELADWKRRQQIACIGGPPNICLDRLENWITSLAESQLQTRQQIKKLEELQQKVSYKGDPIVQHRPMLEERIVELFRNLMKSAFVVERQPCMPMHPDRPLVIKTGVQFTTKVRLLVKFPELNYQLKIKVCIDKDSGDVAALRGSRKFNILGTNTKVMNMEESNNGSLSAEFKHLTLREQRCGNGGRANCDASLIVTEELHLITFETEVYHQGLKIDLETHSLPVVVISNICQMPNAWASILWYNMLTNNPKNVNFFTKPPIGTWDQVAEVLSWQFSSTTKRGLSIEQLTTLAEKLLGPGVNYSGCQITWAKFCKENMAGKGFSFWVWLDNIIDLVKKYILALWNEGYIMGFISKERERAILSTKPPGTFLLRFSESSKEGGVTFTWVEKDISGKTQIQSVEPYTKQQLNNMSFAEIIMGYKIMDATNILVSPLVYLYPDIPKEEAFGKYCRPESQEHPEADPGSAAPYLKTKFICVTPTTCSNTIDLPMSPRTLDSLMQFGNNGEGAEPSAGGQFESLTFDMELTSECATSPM
Outline: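 Fluorescence intensity of 6-FAM-labelled reporter fragments, separated by capillary electrophoresis after RT-PCR, gave the signal. Cells were HepG2 transfected with cis-element reporter units and treated 24 h; fitting was bidirectional relative to DMSO.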

[16] = ATG_TA_CIS: Attagene CIS-FACTORIAL HepG2 Assay for human TA Basal Promoter (AID 2282964); details: HepG2 Attagene CIS-factorial TA basal promoter reporter; actives raise or lower the signal
Outline: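 Background-control readout: TA basal promoter reporter mRNA, fitted in both directions relative to DMSO. Measured by RT-PCR and capillary electrophoresis 24 hours after treating HepG2 human liver cells transiently carrying multiplexed cis-regulated reporter constructs.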

[17] = ATG_TCF_b_cat_CIS: Attagene CIS-FACTORIAL HepG2 Assay for human T-Cell-Factor with beta-catenin (TCF/b-cat) (AID 2282965); details: HepG2 TCF/beta-catenin cis-reporter transcription, actives raise or lower the signal
Outline: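 Cells of the HepG2 line carry transiently transfected reporter units whose promoters respond to endogenous factors. Twenty-four hours post-dosing, reporter mRNA induction is measured by fluorescent RT-PCR and capillary electrophoresis, with DMSO as baseline.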

[18] = ATG_GRE_CIS: Attagene CIS-FACTORIAL HepG2 Assay for human Glucocorticoid Response Elements (GRE) (AID 2282947); details: HepG2 GRE cis-reporter, Attagene multiplex mRNA; actives raise or lower the signal
Outline: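 Fluorescence intensity of reporter-specific cDNA fragments, separated by capillary electrophoresis, provides the signal. Constructs carry cis-regulating promoters in transiently transfected HepG2 liver cells; 24 h incubation; fitting is bidirectional against DMSO.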

[19] = ATG_Sox_CIS: Attagene CIS-FACTORIAL HepG2 Assay for human SRY-box transcription factor (SOX) (AID 2282960); details: HepG2 Attagene cis-factorial SOX reporter, mRNA; actives raise or lower the signal
Outline: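 Reporter transcripts, measured by RT-PCR and capillary electrophoresis of labelled fragments, report endogenous SOX transcription factor activity. Transiently transfected human HepG2 cells receive chemical for 24 h; changes in either direction are fitted relative to DMSO.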

Measured: AC50

CCC(CC)C(=O)O
not listed: [18] | [19]
inactive: all other assays above

N[C@H]1C(O)O[C@H](CO)[C@H](O)[C@@H]1O (some centres undefined)
not listed: [18] | [19]
inactive: all other assays above

CCOCC(=O)O
active: [10] 72 µM
not listed: [2]
inactive: all other assays above

CC(CC=O)CCCC(C)(C)O (centres undefined)
active: [10] 41.2 µM
not listed: [1] | [2] | [8] | [17] | [19]
inactive: all other assays above

O=S1(=O)OC(c2ccc(O)cc2)(c2ccc(O)cc2)c2ccccc21
active: [10] 13.9 µM
not listed: [18]
inactive: all other assays above

CC(C)CCCCCOC(=O)CCS
active: [10] 6.6 µM
not listed: [1] | [5] | [12] | [16]
inactive: all other assays above

O=C1CCCCCCCCCCC(=O)OCCO1
not listed: [2] | [7] | [10] | [11] | [17]
inactive: all other assays above

C=C[Si](C)(C)O[Si](C)(C)C=C
active: [10] 27.9 µM
not listed: [1] | [8] | [11]
inactive: all other assays above

O=C(O)c1ccccc1Nc1cccc(C(F)(F)F)c1
active: [7] 100 µM | [10] 5.5 µM | [11] 33 µM | [12] 100 µM | [14] 26.5 µM
not listed: [2] | [4] | [13] | [16] | [17]
inactive: all other assays above

O=C(Oc1ccccc1)c1ccc2ccccc2c1O
active: [4] 34.6 µM | [6] 66.2 µM | [7] 57.2 µM | [8] 24.8 µM | [10] 21.5 µM | [11] 41.6 µM | [12] 34.3 µM | [15] 26.1 µM | [16] 54.9 µM
inactive: [1] | [2] | [3] | [5] | [9] | [19] | [13] | [14] | [17]

CC1(C)O[C@@H]2C[C@H]3[C@@H]4C[C@H](F)C5=CC(=O)CC[C@]5(C)[C@H]4[C@@H](O)C[C@]3(C)[C@]2(C(=O)CO)O1
active: [18] 0.0823 µM | [10] 22.8 µM
not listed: [1] | [8]
inactive: all other assays above

O=C1c2ccccc2C(=O)C1c1nc2ccccc2c(Br)c1O
active: [4] 4.92 µM | [10] 5.42 µM
not listed: [1] | [7] | [8]
inactive: all other assays above

COC(=O)c1c(C)cc(O)c(C)c1O
not listed: [18]
inactive: all other assays above

CCCCC/C=C\CCC=O
active: [10] 27.8 µM
not listed: [1] | [5] | [13]
inactive: all other assays above

CC(C)c1ccc(C=O)cc1
not listed: [2] | [7] | [13]
inactive: all other assays above
